Experimental data: PubChem BioAssay AID463173 (ICCB-Longwood Screening Facility, Harvard Medical School, 2010)
Hit rate of the full screen: of about 52,000 compounds, about 1,700 (3.3%) were called active. Many of the other results were omitted from the sample, so actives are more common in it than they were. A number with no mark means an inactive call. No stated cut-off is given here; in the data, active means survival mostly below about 52% (no sharp cut-off); inactive means mostly above about 56%.

These molecules were tested on Wild type (assay: S. aureus survival, RN4220 and DeltatarO strains – OD600, teichoic acid synthesis inhibitors, primary screen (AID 463173)). Details: S. aureus RN4220 wild type/DeltatarO growth, OD600, 18 h, stronger effect = lower value, screened at 18.75 µg/mL (by protocol).

Structure (SMILES) | survival
COc1cc(C(=O)N2CCC(c3ccncc3)CC2)cc(OC)c1OC | 78%
COC(=O)c1ccc(Cn2nc(-c3ccc(C)cc3)ccc2=O)cc1 | 145%
Cn1c(=O)c(=O)n(C)c2cc(N3CCOCC3)c(NS(=O)(=O)c3ccc(Cl)cc3)cc21 | -3% (active)
COCCN1C(=O)c2[nH]nc(-c3cc(C)ccc3O)c2C1c1ccc(C(C)C)cc1 (stereo not drawn) | 11% (active)
Cc1cccc(CNC(=O)Cn2ccc3cc(S(=O)(=O)N4CCCCCC4)ccc32)c1 | -6% (active)
CCOc1ccc(-c2c(C)nn3c(C)c(C(=O)Nc4cccc(Cl)c4C)cnc23)cc1OCC | 67%
Cc1ccccc1Cn1c(CN2CCC(C(=O)NCCc3ccccc3)CC2)cc2ccccc21 | 110%
CCC(C(=O)OC(C)C)n1cnc2sc3c(c2c1=O)CCC(C)C3 (stereo not drawn) | 71%
CCCCN(CC)C(=O)Cn1ncc2c3ccccc3n(CCC)c2c1=O | 98%
Cc1cccc(C)c1Nc1c(-c2ccccn2)nc2c(C)cccn12 | 77%
Fc1ccc(Nc2c(-c3ccccn3)nc3ccc(Cl)cn23)cc1 | 73%
Cc1cccc(C)c1NC(=O)c1ccc2c(c1)nnn2C1CCCC1 | -6% (active)
CCc1ccc(NS(=O)(=O)c2ccc3[nH]cc(C(=O)N(C)Cc4ccco4)c(=O)c3c2)cc1 | 85%
Cc1ccc2oc(-c3cc(NC(=O)c4oc5ccccc5c4C)ccc3Cl)nc2c1 | 81%
O=C(Nc1cc(C(F)(F)F)ccc1Cl)c1cc(S(=O)(=O)NCc2ccccc2)ccc1F | 14% (active)
CCOc1ccc(C(=O)NCCS(=O)(=O)N2CCN(c3ccccc3F)CC2)cc1OCC | 102%
CCOC(=O)c1cnc2ccccc2c1Nc1ccc(N2CCOCC2)cc1 | 68%
Cc1ccc(Cn2cc(S(=O)(=O)c3ccccc3)c(=O)c3cc(F)c(N4CCOCC4)cc32)cc1 | 58%
COc1ccc(O)c(C2Nc3ccccc3-n3c(-c4ccccc4)c4c(=O)n(C)c(=O)n(C)c4c32)c1 (stereo not drawn) | -6% (active)
COc1ccc(-c2nc3ccccc3o2)cc1NC(=O)c1ccc(-c2ccc(Br)cc2)o1 | 73%

Structure (SMILES) | survival
COc1ccc(NC(=O)CN(c2ccc(C)cc2)S(=O)(=O)c2cccs2)cc1 | 84%
COc1ccc(-n2c(=O)c3sc4ccccc4c3n(C)c2=O)cc1 | 83%
O=C(NCCc1ccccc1)c1cc(-c2cccc(Cl)c2)on1 | 87%
O=C(Nc1cccc(C(F)(F)F)c1)N1CC2CCCN2c2ccccc21 (stereo not drawn) | 55%
O=C(NC1CCCC1)C(c1ccccc1)N(Cc1ccccc1F)C(=O)c1ccco1 (stereo not drawn) | 118%
CCOc1ccc(-c2cn3c(n2)sc2cc(C(=O)NCCCc4ccccc4)ccc23)cc1 | 96%
CCOc1ccc(Nc2ncnc3c2cnn3-c2ccc(F)cc2)cc1 | 60%
Cc1cccc(C)c1OCCn1c(C2CC(=O)N(Cc3ccc(F)cc3)C2)nc2ccccc21 (stereo not drawn) | -4% (active)
CN1CCc2c(sc(NC(=O)CSc3ccccc3)c2-c2nc3ccccc3s2)C1 | 80%
Cc1ccc(NC(=O)Cn2c(=O)ccc3cc(S(=O)(=O)N4CCC(C)CC4)ccc32)cc1Cl | 88%
CCC(CC)C(=O)Nc1cc(-c2cn3cccnc3n2)ccc1OC | 117%
O=C(COc1ccccc1)Nc1ccc2nc(SCCOc3ccccc3)sc2c1 | 94%
Cc1ccc(-c2cc(C(=O)Oc3ccccc3Cl)no2)cc1C | -6% (active)
CCN(C(=O)CSc1nc2ccccc2n1CC(=O)Nc1ccc(F)cc1F)c1ccccc1 | 73%
CCOC(=O)c1ccccc1NC(=O)Cn1c(=O)n(CCC(=O)N2CCc3ccccc3C2)c(=O)c2ccccc21 | 88%
Cc1ccc(C)c(N2CCN(C(=O)c3cn(CC(C)C)c(=O)c4c3c3ccccc3n4C)CC2)c1 | 17% (active)
CCC(C)NC(=O)CSc1nc2n[nH]c(C)c2c(=N)n1-c1cc(Cl)ccc1C (stereo not drawn) | 72%
COc1ccc(NC(=O)CSc2nc(-c3ccc(OC)c(OC)c3)[nH]c2-c2ccc(C)cc2)cc1 | 139%
CCOc1ccc(NC(=O)c2cnn3c2NC(c2ccccc2)=CC3c2cccc(OC)c2OC)cc1 (stereo not drawn) | 85%
COc1ccc2sc(N)nc2c1 | 115%

Structure (SMILES) | survival
O=C(Nc1cc(-c2nc3ccccc3o2)ccc1Cl)c1ccc(Br)o1 | 65%
O=S1(=O)c2ccccc2N(Cc2ccc(Cl)cc2)c2ccccc21 | 129%
Cc1cc(C)n2nc(-c3ccccc3)cc2n1 | 116%
CCn1c(=O)c2cc(C(=O)N(CC(C)C)CC(C)C)sc2c2ccccc21 | -1% (active)
CCCN(C(=O)COc1cc(=O)n(CC)c2ccccc12)c1ccc(C(C)C)cc1 | -7% (active)
Cc1cccc(Cn2c(CNS(=O)(=O)c3ccc(C(C)C)cc3)nc3cccnc32)c1 | 78%
Cc1ccc(NC(=O)N2CC3CCCN3c3ccccc32)c(C)c1 (stereo not drawn) | 117%
COc1cccc(-c2ccc(-c3noc(-c4ccccc4Br)n3)c(OC)n2)c1 | 37%
Cc1cccc(NC(=O)Cn2c(=O)oc3cc(S(=O)(=O)NCc4ccccc4)ccc32)c1 | 92%
Cn1cnc2c(=O)oc3ccc(S(=O)(=O)N4CCN(c5cccc(C(F)(F)F)c5)CC4)cc3c21 | 120%
CCCc1nnc(NC(=O)Cc2coc3ccc(C(C)C)cc23)s1 | 99%
Cc1ccc(OCC(=O)Nc2cccc(OCc3cc(=O)n4cccc(C)c4n3)c2)cc1C | 124%
Cc1ccc(CNC(=O)C(CC(C)C)N2Cc3ccccc3C2=O)cc1 (stereo not drawn) | 136%
CCOC(=O)c1[nH]c(C)c(CCC(=O)NCc2cccc(C)c2)c1C | 105%
O=C(CSc1nnnn1Cc1ccccc1)Nc1ccccc1 | 114%
CCCN(C(=O)c1sc2nc3n(c(=O)c2c1C)CCCC3)c1ccccc1C | 80%
Cc1ccc(Cl)cc1-n1ncc2c(NCc3ccc(F)cc3)ncnc21 | 73%
Clc1ccc(-c2nc3ccccn3c2Nc2ccc3c(c2)OCCO3)s1 | 79%
